# High-throughput results: PubChem, Sanford-Burnham Center for Chemical Genomics
# Sampled rows, rich in hits. Any-hit rate of the full collection: about 28%.
# CYP2C19 inh – human CYP2C19 inhibition | CYP2C19 Supersomes, luciferin-H EGE luminescence, 30 min | inhibition, % at 5 µM | actives 21% (n = 96,000) | AID 778;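 active = CYP2C19 inhibition above a set limit at 5 µM in the primary screen, cut at about 50% in these data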
# CYP2C9 activ – activators of human CYP2C9 | P11712 | recombinant CYP2C9, luciferin-H conversion, luminescence; hits give high values; factor 1 = untreated enzyme, 0 = blocked | activation factor at 5 µM | actives 1.4% (n = 96,000) | AID 1024;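 active = activation factor of 2 or more for CYP2C9 at a 5 µM dose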
# Mac1 fbg inh – inhibitors of human CD11b/CD18 binding to fibrinogen; K562 CD11b/CD18 adhesion to fibrinogen, ATPlite luminescence; Mn2+ added to activate the integrin; inhibition, % at 10 µM; actives 0.54% (n = 93,000);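 active = primary inhibition of 50% or more at 10 µM, then 40% or more on retest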
# Target sequence (P05107 whole entry, looked up, other chains not shown): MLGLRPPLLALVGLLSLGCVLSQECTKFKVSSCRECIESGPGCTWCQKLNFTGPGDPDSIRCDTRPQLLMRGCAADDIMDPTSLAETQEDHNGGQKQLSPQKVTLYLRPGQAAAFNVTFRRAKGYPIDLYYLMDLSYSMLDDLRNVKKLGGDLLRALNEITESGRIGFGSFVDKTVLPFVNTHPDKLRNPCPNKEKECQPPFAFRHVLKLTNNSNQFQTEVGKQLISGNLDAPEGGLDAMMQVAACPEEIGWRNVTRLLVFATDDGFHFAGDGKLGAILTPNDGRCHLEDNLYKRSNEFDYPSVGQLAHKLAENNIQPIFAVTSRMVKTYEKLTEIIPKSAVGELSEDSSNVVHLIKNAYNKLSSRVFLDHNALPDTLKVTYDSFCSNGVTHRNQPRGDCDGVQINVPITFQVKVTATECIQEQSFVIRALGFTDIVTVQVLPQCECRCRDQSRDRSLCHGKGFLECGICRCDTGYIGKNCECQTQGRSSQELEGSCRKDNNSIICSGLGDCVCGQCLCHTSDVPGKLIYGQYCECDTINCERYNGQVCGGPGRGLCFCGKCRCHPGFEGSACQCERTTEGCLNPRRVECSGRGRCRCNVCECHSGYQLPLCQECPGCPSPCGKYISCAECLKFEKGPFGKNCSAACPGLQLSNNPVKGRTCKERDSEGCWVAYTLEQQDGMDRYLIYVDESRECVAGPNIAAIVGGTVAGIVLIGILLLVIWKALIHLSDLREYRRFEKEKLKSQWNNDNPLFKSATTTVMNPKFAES
# Mac1 fbg enh – CD11b/CD18-fibrinogen binding enhancement; K562 CD11b/CD18 adhesion to fibrinogen, ATPlite luminescence; P05107+P11215; activation, % at 10 µM; actives 0.07% (n = 93,000); AID 1499;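 active = 10 µM primary screen giving 50% or more activity, confirmed by 40% or more on retest at that dose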
# CYP2C19 activ – increases human CYP2C19 enzyme activity | 96,000 tested, under 10 active | activation factor at 5 µM | recombinant CYP2C19, luciferin-H EGE luminescence; hits give high values; 0 = fully inhibited enzyme, 1 = untreated enzyme;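 active = activation factor of at least 2 at 5 µM in the primary screen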
# CYP2C9 inhib – human CYP2C9 inhibition | inhibition, % at 5 µM | P11712 | actives 20% (n = 96,000) | CYP2C9 Supersomes, luciferin-H conversion, luminescence | AID 777;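 active = blocking of liver enzyme CYP2C9 beyond about 50% at 5 µM, limit read from the data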
# A number is an active result; i = inactive; nt = no result shown.
SMILES,CYP2C19 inh,CYP2C9 activ,Mac1 fbg inh,Mac1 fbg enh,CYP2C19 activ,CYP2C9 inhib
COc1cccc(Oc2cn[nH]c2-c2ccc(OC)cc2O)c1,99,i,i,i,i,100
CC1CC(N(C(=O)c2ccco2)c2ccccc2)c2ccccc2N1C(=O)c1ccco1 (centres undefined),91.1,i,i,i,i,87.8
COc1cccc(NC(=O)C23CCC(C)(C(=O)O2)C3(C)C)c1 (centres undefined),i,i,i,i,i,i
CCOC(=O)c1c(NC(=O)CSc2nncn2C)sc(C)c1C,i,i,i,i,i,i
CCCCS(=O)CC(COCc1ccccc1)OC(=O)CSc1nc(C)cc(C)n1 (centres undefined),i,i,i,i,i,i
Cc1ccc(OCCSCc2nc3ccccc3[nH]2)cc1,59.0,i,nt,nt,i,62.7
CCCN(CCC)CC(O)COc1ccc([N+](=O)[O-])cc1 (centres undefined),i,i,i,i,i,i
COc1ccc(NC(=O)CN2C(=O)C(C)SC(C)C2=O)c(OC)c1 (centres undefined),nt,nt,i,i,nt,nt
O=C(O)COc1ccc(Br)cc1/C=N/O,i,i,i,i,i,i
Clc1ccc(CN2CCN(c3ncnc4scc(-c5cccs5)c34)CC2)cc1,83.5,i,i,i,i,i
CCS(=O)(=O)c1ccc(NC(=O)c2ccccc2Cl)c(O)c1,i,i,i,i,i,53
Cc1noc2ncnc(Sc3ccc(Cl)cc3)c12,79.2,i,i,i,i,i
c1ccc(CCCc2nc(-c3ccccn3)no2)cc1,65.2,i,nt,nt,i,i
O=C(O)COc1ccc(-c2nnn(CC(=O)O)n2)cc1,i,i,i,i,i,i
O=S(=O)(Cc1ccccc1)N1CCc2ccccc21,69,i,i,i,i,i
Cn1c(=O)c2cn(Cc3ccc(Cl)cc3)cc2n(C)c1=O,63,i,i,i,i,58
Cc1ccc(C(=O)N2CCN(c3ccc(C(F)(F)F)cn3)CC2)cc1,i,i,i,i,i,i
CCOC(=O)c1sc2ncn(C(C)C(=O)OC)c(=O)c2c1C (centres undefined),57.3,i,i,i,i,53.6
CCCCOc1ccccc1NC(=O)Cn1c(-c2nonc2N)nc2ccccc21,i,i,i,i,i,70
CCOC(=O)c1cnc2nc(NCc3ccc(OCc4ccccc4)cc3)[nH]n2c1=O,i,i,i,i,i,87
NC(=O)CN1C(=O)C2C3C=CC(C3)C2C1=O (centres undefined),i,i,i,i,i,i
O=C(Nc1ccccc1C(F)(F)F)c1cc(-c2cccc(O)c2)on1,i,i,i,i,i,i
C=CCNC(=O)c1oc2ccc(S(=O)(=O)N(CC)CC)cc2c1C,i,i,i,i,i,i
O=C(c1ccccc1)N1CCN(c2ccccc2F)CC1,93,i,i,i,i,66
CCOC(=O)c1oc2ccccc2c1NC(=O)c1cccc(OC)c1OC,67.1,i,i,i,i,65.8
SMILES,CYP2C19 inh,CYP2C9 activ,Mac1 fbg inh,Mac1 fbg enh,CYP2C19 activ,CYP2C9 inhib
CSc1nc(C)cc(OCC#N)n1,i,i,i,i,i,i
CCN(CC)S(=O)(=O)c1ccc(C(=O)OCn2nnc3ccccc3c2=O)cc1,i,i,i,i,i,78
COc1ccc(OCc2nc3ccccc3[nH]2)cc1,i,i,i,i,i,i
CCCCCOC(=O)CSc1nnc(-c2ccccc2)c(=O)[nH]1,i,i,i,i,i,60
Cc1ccnc(NS(=O)(=O)c2cnc(Cl)c(Br)c2)c1,nt,nt,i,i,nt,nt
Cc1nc2ccccc2c(=O)n1N,77,i,i,i,i,97
COc1cccc(-n2nnnc2SCC(=O)NC2CCCC2)c1,i,2,i,i,i,i
CN(C)S(=O)(=O)N1CCc2ccccc2C1,66,2.4,i,i,i,i
O=C(Cn1ccc2ccccc2c1=O)NCCC(=O)NC1CCN(Cc2ccccc2)CC1,i,i,i,i,i,i
NNC(=O)CN1C(c2ccc(Cl)cc2)=Nc2ccc(Br)cc2C1c1ccccc1 (centres undefined),i,i,i,i,i,58
C#CCn1c(S(=O)(=O)Cc2ccc(F)cc2)nc(-c2ccccc2)c1-c1ccccc1,97.6,i,i,i,i,91.6
O=S(=O)(c1ccc(S(=O)(=O)N2CCN(Cc3ccccc3)CC2)cc1)N1CCOCC1,i,i,i,i,i,i
Cc1[nH]c(=O)[nH]c(=O)c1/C=N/NC(=O)[C@@H](NC(=O)OC(C)(C)C)C(C)C,i,i,i,i,i,i
O=C(COc1ccc(S(=O)(=O)NC2CCCC2)cc1)N1CCCCCC1,i,i,i,i,i,i
Cc1cccc(NC(=O)c2ccccc2O)c1C,i,i,i,i,i,i
Cc1occc1-c1nnc(SCc2nc3ccccc3c(=O)n2CC#N)n1C,i,i,i,i,i,i
CCOC(=O)C(C(=O)OCC)C(C(=O)OCC)N1CCOCC1 (centres undefined),i,i,i,i,i,52.9
